The full ranking holds about 33,000 sequences; the median of “E-score (-0.5 to 0.5)” is about -0.016, and the highest 2% start at about 0.32. Only a selection was taken, and the highest values are over-represented in it overall.
The sequences below were run against T1, Stp1 (UniProt B3LFK1) (assay: PBM E-score (8-mer binding enrichment) (E-score (-0.5 to 0.5)); higher = stronger / more preferred TF binding). Conditions: protein concentration: 200 nM; construct: GST-full length.
T1 sequence: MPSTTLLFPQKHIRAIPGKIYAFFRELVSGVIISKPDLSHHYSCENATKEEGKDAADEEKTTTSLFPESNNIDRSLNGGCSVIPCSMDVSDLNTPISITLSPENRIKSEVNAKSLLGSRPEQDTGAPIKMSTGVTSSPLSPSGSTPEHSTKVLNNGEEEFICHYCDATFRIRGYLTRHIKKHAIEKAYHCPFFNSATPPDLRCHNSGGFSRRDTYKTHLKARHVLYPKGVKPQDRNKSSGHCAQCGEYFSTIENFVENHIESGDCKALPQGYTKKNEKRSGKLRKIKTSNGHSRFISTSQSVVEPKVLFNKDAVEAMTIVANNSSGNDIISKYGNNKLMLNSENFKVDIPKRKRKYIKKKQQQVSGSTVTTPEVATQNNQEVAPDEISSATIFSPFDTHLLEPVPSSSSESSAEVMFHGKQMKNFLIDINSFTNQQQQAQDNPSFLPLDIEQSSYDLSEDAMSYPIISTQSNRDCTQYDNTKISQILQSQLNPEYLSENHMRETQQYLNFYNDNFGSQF
Procedure, shortened: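 Universal all-10-mer Agilent arrays, fresh or stripped once, were converted to double-stranded form by primer extension. GST-tagged yeast transcription factors from PURExpress in vitro transcription/translation, full-length or DNA-binding domain only, were applied at about 100-200 nM and detected with fluorescent anti-GST. After masliner normalisation, the Universal PBM Analysis Suite scored each ungapped eight-base word together with its reverse complement by E-score.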

Row | Sequence | PBM E-score
1 | CTCGCCAA | 0.0165
2 | TATATATA | 0.345
3 | CGGAAACA | -0.0866
4 | AGACGGAT | 0.14
5 | CTCGGCAC | 0.3
6 | ATCTCACG | 0.015
7 | AGGGATTG | -0.0197
8 | AATGCCGC | 0.465
9 | CGCTGGAG | -0.107
10 | AAAGTCGA | -0.15
11 | AGGCCGTA | 0.298
12 | ACAGCAGT | -0.0354
13 | CAATTAGG | 0.104
14 | CGCATTAC | -0.0452
15 | GGGCAATA | 0.0993
16 | GCAGGCGC | 0.148
17 | CATATATA | 0.256
18 | AGGGCAAA | 0.0608
19 | GCCGTCCA | 0.364
20 | GGTGGTGA | -0.125
21 | CACATCGC | -0.115
22 | CCTAAGCC | -0.355

Source: the supplement of paper PMC3334620
